Source: PubChem BioAssay (NCI)
Values joined by “and” are separate entries in the source; they are usually repeats but may differ in a detail not shown here. Equal values may be shown once. Compounds without any hit were thinned out: in the full panel of roughly 83,000, 20% have a hit.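 The test compound was applied at a single concentration to cells in 96-well plates for 48 hours, and percent growth was recorded.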 Unmarked numbers belong to inactive results. Active and inactive are the calls of the source. The calls were made as follows: active = growth percent below 10; inactive = the rest.

Each molecule was assayed on MDA-MB-468 breast (assay: NCI-60 one-dose screen, 48 h (100 = growth as untreated, 0 = no growth, -100 = all killed)). Conditions: 10 µM unless noted.

| Compound | growth |
| --- | --- |
| Cc1c(C(N)=O)sc2ncn(CC(=O)NN=C3CCCCC3)c(=O)c12 | 109% |
| CCN1/C(=C\c2cc[n+](CC)c3ccccc23)C=Cc2ccccc21 | -9.93% (active) |
| N#Cc1c(-c2cccc(Cl)c2)cc(-c2cccc(F)c2)[nH]c1=O | 87.1% |
| O=C(C[P+](c1ccccc1)(c1ccccc1)c1ccccc1)C[P+](c1ccccc1)(c1ccccc1)c1ccccc1 | -33.8% (active) |
| COc1cc(-c2cc(-c3cccs3)c(C#N)c(N3CCOCC3)n2)cc(OC)c1OC | 55% |
| Cc1ccc(C2SCC(=O)N2NC(=O)c2[nH]c3ccc(F)cc3c2-c2ccccc2)cc1 (stereo not given) | 96% |
| N=C(N)c1ccc(-c2ccc(-c3cc(Cl)cc(Cl)c3)o2)o1 | -69.1% (active) |
| CN1CCN(Cc2ccc(NC(=O)c3cncc(C#Cc4ncc5cnccn45)c3)cc2C(F)(F)F)CC1 | 86.7% |
| CN1CCN(Cc2ccc(NC(=O)c3cncc(C#Cc4c(N)ncc5cc(F)ccc45)c3)cc2C(F)(F)F)CC1 | 55.6% |
| CCCn1c(=O)[nH]c(N)c([C@H]2c3ccccc3Oc3[nH]c(=O)n(CCC)c(=O)c32)c1=O | 68.7% |
| COc1cc(C2NC(=O)C(C#N)=C(Nc3cccc(C)c3)S2)ccc1O (stereo not given) | 96.6% |
| CC[C@]1(O)C[C@H]2CN(CCc3c([nH]c4ccccc34)C(C(=O)OC)(c3cc4c(cc3OC)N(C)[C@H]3[C@@](O)(C(=O)OC)[C@H](OC(C)=O)[C@]5(CC)[C@@H]6C[C@@H]6CN6CC[C@]43[C@@H]65)C2)C1 (stereo not given in full) | 28.1% |
| C#CC(=O)Nc1cccc(Nc2nc3c(c(NCc4ccccc4)n2)CCCC3)c1 | -54.7% (active) |
| N#Cc1c(Nc2ccccc2)nn2cc(-c3nc4ccccc4s3)c(N)nc12 | 73.8% |
| COc1cc2c(c(OC)c1OC)C(=O)/C(=C/c1cc(C)c(O)c(C)c1)S2 | 5.19% (active) |
| COc1ccc(/C=N/NC(=O)c2cnn(CC(O)Cc3ccccc3)c2N)cc1OC1CCCC1 (stereo not given) | 93.4% |
| Cc1ccc(Cl)cc1NC(=O)c1cc2ccccc2cc1O | -58.7% (active) |
| COc1ccc(/C=C(/c2ccccc2)[N+](=O)[O-])c(OC)c1 | -56.5% (active) |
| Cc1nn(-c2ccccc2)c(Oc2c(Cl)cccc2Cl)c1/C=N/N=c1\sc2ccccc2n1C | 39.7% |
| CC(=O)CC(=O)SC1=NCCS1 | 124% |

| Compound | growth |
| --- | --- |
| COc1ccc(N(C)c2nc(Cl)nc3ccn(C)c23)cc1 | 49.9% |
| COc1ccc(/C=N/Nc2cc(=O)[nH]c3ccc(C)cc23)cc1 | 101% |
| CCOC(=O)c1nn(-c2ccc(C)cc2)c(=O)c2c(N)c(C#N)c(-c3ccc(OC)cc3)cc12 | 102% |
| COC(=O)c1cccc(NC2=CC(=O)C(C)=C(C)C2=O)c1 | 65.9% |
| Cn1cc(-c2nn3cc(-c4ccncc4)nc3s2)c2cc(Cl)ccc21 | 64.8% |
| O=Nc1c(O)ccc2ccccc12 | 78.9% and 81.4% |
| NC1=CC(=O)c2ccccc2C1=O | 96.2% |
| COc1ccc(/C(C)=N/NC(=O)CSc2nc3ccccc3c(=O)n2Cc2ccc(S(N)(=O)=O)cc2)c(OC)c1 | 93.9% |
| Cc1ccccc1SSc1ccccc1C | 68.4% |
| COc1cc(/C=C/C(=O)Nc2cccnc2Nc2cc(OC)c(OC)c(OC)c2)cc(OC)c1OC | 99.8% |
| CC(=O)N1N=C(C2C(=O)N(C)C(=O)N(C)C2=O)CC1c1ccccc1C(=O)O (stereo not given) | 114% |
| CCCCn1c(C)nc2ccc(Nc3nc(N4CCN(C)CC4)nc4nc[nH]c34)cc21 | 82.2% |
| O=C1CSC(c2ccccc2Cl)N1c1nnc(Cn2cnnc2)o1 (stereo not given) | 27.2% |
| O=c1[nH]c(=O)[nH]c(=S)[nH]1 | 95.8% |
| COc1cc(Cn2c(-c3ccccc3)cc3c2-c2oncc2CC3)cc(OC)c1OC | -20.5% (active) |
| N#Cc1c(-c2ccc(F)cc2)nc(N/N=C/c2cccc(O)c2)nc1N1CCOCC1 | 81.1% |
| O=C1C2CC=CCC2C(=O)N1CNc1ccc(Cl)cc1 (stereo not given) | 91% |
| O=C(Nc1ccc(Cl)cc1F)c1cc(F)ccc1O | 3.61% (active) |
| Oc1c(I)cc(I)cc1CNCc1ccccn1 | 29.3% |
| NCCn1cc(-c2nc(-c3c[nH]c4ncccc34)cs2)c2ccccc21 | 40.5% |
